# From PubChem BioAssay (NCI)
# This is part of a sample that, as a whole, favours compounds with a hit. Of some 79,000 tested, about 15% had one in any assay. Values without a mark were called inactive. Active and inactive are the calls of the source. Rule as the data show it: active = growth inhibition above about 70%; inactive = the rest.
# Tests used:
# [1] = NCI Yeast Anticancer Drug Screen. Data for the rad50 strain (AID 155);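 also: 0% = growth of vehicle-only cultures of the same strain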; details: S. cerevisiae rad50 strain growth inhibition; at 50.0 µM; active compounds read high
# Procedure, shortened: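 Yeast carrying a defined DNA repair defect were exposed to test compounds, and growth was compared with vehicle-treated controls to give percent inhibition.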
# [2] = NCI Yeast Anticancer Drug Screen. Data for the mec2-1 strain (AID 157); details: S. cerevisiae mec2-1 strain, at 50.0 µM, active compounds read high
# Procedure, shortened: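 Yeast mec2-1 mutant treated with compound. Readout: growth inhibition vs vehicle controls.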
# [3] = NCI Yeast Anticancer Drug Screen. Data for the sgs1 mgt1 strain (AID 161);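 also: 0% = growth of cultures given vehicle only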; details: S. cerevisiae sgs1 mgt1 strain, at 50.0 µM, active compounds read high
# Procedure, shortened: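 Read-out: growth inhibition vs vehicle controls. Cells: mutant yeast strain deficient in DNA damage repair.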
# [4] = NCI Yeast Anticancer Drug Screen. Data for the cln2 rad14 strain (AID 165);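 also: 0% = growth equal to vehicle treated cultures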; details: S. cerevisiae cln2 rad14 strain, at 50.0 µM, active compounds read high
# Procedure, shortened: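 cln2 rad14 yeast strain; compound exposure; growth inhibition read vs vehicle controls.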
# [5] = NCI Yeast Anticancer Drug Screen. Data for the bub3 strain (AID 167); details: S. cerevisiae bub3 mutant strain, at 50.0 µM, active compounds read high
# Procedure, shortened: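 Compounds were applied to a genetically altered yeast strain carrying a cell-cycle control defect. Growth inhibition was scored against vehicle-treated controls.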
# [6] = NCI Yeast Anticancer Drug Screen. Data for the mlh1 rad18 strain (AID 175); details: S. cerevisiae mlh1 rad18 strain growth inhibition; at 50.0 µM; active compounds read high
# Procedure, shortened: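 Yeast w/ defined DNA-repair lesions; compound exposure; growth vs vehicle controls → % inhibition.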
SMILES,growth inhibition [1],growth inhibition [2] [%],growth inhibition [3],growth inhibition [4] [%],growth inhibition [5] [%],growth inhibition [6]
C/C(=C/c1c(C)[nH]c(=O)[nH]c1=O)C(=O)O,10.9%,13.6,-3.75%,-29.8,8.75,-3.75%
O=C(N/C(=C\c1ccccc1)C(=O)N1CCNCC1)c1ccccc1,-1%,5.3,0.65%,-26.8,1.15,9.65%
NC(N)=NC(N)=Nc1ccc(-c2ccc(N=C(N)N=C(N)N)cc2)cc1,0.85%,-0.3,-0.7%,6.15,7.9,13.6%
COc1ccc(C)cc1N=NC1C(=O)N(C(=O)CC(=O)Nc2ccccc2OC)N=C1c1ccccc1 (stereo not given),12.8%,-1.5,-7.4%,6.55,2.35,15.3%
CSCCC(C(=O)O)N(CC1(O)OCC(O)C(O)C1O)N=O (stereo not given),-18.4%,-24.6,-17.6%,-9.15,-11.4,-11.2%
CC(C)CCC(=O)OC/C(=N\Nc1ccc([N+](=O)[O-])cc1[N+](=O)[O-])c1ccc(-c2ccccc2)cc1,-17.7%,12.5,-15.8%,-35.6,1.9,14.8%
O=C(NC1CCCCC1C1CCCCC1)c1ccc(Cl)cc1 (stereo not given),1.55%,2.5,-1.3%,-10.9,7.15,6.45%
CC(=O)c1cccc(NC(=O)c2cccc(Cl)c2)c1,-1.9%,-4.3,24.5%,-16.1,20.4,20.9%
CC(=O)Nc1cccc(C)n1,-17.8%,-3.2,1.6%,-71.8,-0.95,1.7%
N#CC(c1ccccc1)C(c1ccccc1)c1cccc2ccccc12 (stereo not given),12.2%,12.3,5.7%,-6.85,-3.3,15.6%
O=c1[nH]cnc2ncnn12,20%,4.2,9.65%,19.2,21,16.4%
C=CCSc1nc2ccc(NCn3c(=S)sc4ccccc43)cc2s1,71.7% (active),65.2,85.7% (active),47.1,41.9,56.7%
CC(=O)OCC1OC(N2C(S)=C(C#N)C(c3ccco3)C(C(C)=O)=C2c2ccccc2)C(OC(C)=O)C(OC(C)=O)C1OC(C)=O (stereo not given),21.4%,15.4,-0.25%,-7.4,-19.4,-6.15%
COc1ccc(Nc2nc(C#N)c(N)s2)cc1,3.75%,-12.6,-0.15%,-0.2,-27,-9.5%
c1ccc(Cc2[nH]nc(-c3n[nH]c(Cc4ccccc4)c3-c3ccccc3)c2-c2ccccc2)cc1,-28.8%,18.1,-9.65%,-8.35,-20.6,8.4%
COC(=O)c1ccccc1N=Cc1cc(Cl)ccc1O,21.5%,23.1,35.9%,6.1,19.6,88.2% (active)
CS(=O)c1ccc(C(F)(F)F)cc1C(=O)O (stereo not given),-3.3%,9.95,9.7%,-24.4,-20.5,9.85%
COC(=O)C1CCCN1C(c1ccccc1)(c1ccccc1)c1ccccc1 (stereo not given),-9.45%,-2.2,-11.5%,-2.15,2.45,-23.5%
Cc1cc(Cl)c(=O)n(-c2ccc(Cl)cc2)n1,27.3%,-4.6,9.45%,4.7,15.3,44.9%
CC(=O)NC(C=O)OCC=O (stereo not given),0%,17.9,-22.3%,0.55,-29.1,-46.9%
